Many of the other results were omitted from the sample, so hits are more common in it than they were.
Pf Dd2 growth: Plasmodium falciparum Dd2 growth inhibition; hit rate 4.3% among 120,000; Potency, µM (highest dose often 28.9 µM), for inactives: at the highest dose activity, negative = inhibition, hits mostly inhibitors; P. falciparum Dd2 growth, SYBR Green, 72 h; AID 1347417; active = well fitted inhibition curve with a large enough effect;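 also: plate controls were DMSO vehicle for no effect and reference drug for full effect; nearly all actives have a fitted effect of over 65% in size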
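Infected erythrocytes (Dd2, 0.3% parasitemia, 2.5% hematocrit final) are added to compound in RPMI-1640/Albumax II medium, grown 72 h at 37C in low oxygen, then lysed with saponin/Triton-X containing SYBR Green and read by fluorescence.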
Starred values were filed as active, the others as inactive; i = inactive; [ ] = remark or other dose. Potency is read from the fitted curve at half-maximal effect.

SMILES | Pf Dd2 growth
CCc1ccc(C(=O)N2CCCC(c3noc(-c4cc5c(=O)[nH]c(C)cn5n4)n3)C2)cc1 (stereo not drawn) | 0.89µM*
Cc1cc(Nc2cccc(C(F)(F)F)c2)nc2ccc(NC(=O)Cc3ccc(Cl)cc3)cc12 | 11µM*
Cc1nc([C@@H]2CN(C(=O)CCc3nc4ccccc4s3)C[C@H]2C(N)=O)n[nH]1 | -13%
CC(C)c1noc(-c2cn(C3CCN(C(=O)c4ccc5c(c4)OCO5)C3)nn2)n1 (stereo not drawn) | i
CC(=O)N1C[C@@H]2CCCN3CCC[C@@H]([C@H]23)[C@H]1CCCC(=O)N1CCN(C)CC1 | -25%
CN1CCC(N2CCC(O)(c3csc(CN4CCc5ccccc5C4)n3)CC2)CC1 | i
Cc1ccc2nc(CO[C@H]3CN(Cc4cn(C)c5ccccc45)C[C@H]3F)[nH]c2c1 | -14%[44.1 µM]
COc1ccc(-c2cn3c(n2)sc2cc(C(=O)N4CCCCC4)ccc23)cc1 | i
COC[C@H]1C[C@@H](NC(=O)c2ccc(C(F)(F)F)cc2)[C@H](O)[C@@H]1O | -5%[44.1 µM]
CCS(=O)(=O)N1CCCCCCNC(=O)[C@@H]2C[C@@H](C(=O)N3CCN(c4ccccn4)CC3)C[C@@H]21 | -15%
CC12CN3CC(C)(CN(C1)C3c1ccc(OCc3ccccc3)cc1)C2=O (stereo not drawn) | 23%
CC(C)C(=O)N1CCC2(COc3ncccc3S(=O)(=O)N2)C1 (stereo not drawn) | 3%
COc1ccc(CNC(=O)Cn2c(-c3ccccc3)nc(C)c(CCO)c2=O)cc1 | -17%
CCc1ccc2c(c1)NC(c1ccc(F)cc1)=NC(c1ccncc1)=N2 | -13%
CCC[C@@H]1CN(S(=O)(=O)c2ccc(OC(F)F)cc2)C[C@H]1N(C)C | 5.6µM*
CS(=O)(=O)N1CCC(OC2CCN(C(=O)NCCc3ccccc3)CC2)CC1 | -8%
COc1ccc(C(=O)N2CCN(CC3CC3)[C@@H]3CS(=O)(=O)C[C@@H]32)c(C)c1 | 9%
O=C(c1ccccc1C(F)(F)F)N1CCc2nc3cc[nH]n3c(=O)c2C1 | 32%[5.79 µM]
COc1cccc(CNC(=O)CN2CCCc3nc(C4CC4)ncc3C2=O)c1OC | -8%
COC1CCN(S(=O)(=O)N2CCCC(C)(c3ccccc3)C2)CC1 (stereo not drawn) | 4%
Cc1noc(C)c1C(=O)N1CCC(N2C(=O)C3(CCCC3)C2c2ccccc2)CC1 (stereo not drawn) | -3%
Cc1ccc(C(=O)Nc2cccc(C(=O)O)c2)cc1S(=O)(=O)N1CCCC1 | -14%
O=C(Nc1ccc(F)cc1)C1CCN(c2cc(C(F)(F)F)ncn2)CC1 | i
COc1cc2c(cc1OC)C(COc1ccc3c(C)cc(=O)oc3c1)N(C(=O)c1ccc(C)cc1)CC2 (stereo not drawn) | 11µM*
O=C1CCN(Cc2ccncc2F)CCCC(c2nc(-c3cccnc3)no2)CCN1 (stereo not drawn) | i
SMILES | Pf Dd2 growth
CCc1ccc(NC(=O)C2CCCN(S(=O)(=O)c3cccc4cccnc34)C2)cc1 (stereo not drawn) | 14µM*
Cc1cc(C(=O)N2C[C@@H](CO)[C@H](c3ccccn3)C2)no1 | -25%
CC(C)CN1C[C@@H](C(=O)O)C[C@@H](C(=O)Nc2ccc(F)cc2)C1 | 3%
CN(C)S(=O)(=O)N1CCCC1C(=O)Nc1ccc(-c2cccc(F)c2)cc1 (stereo not drawn) | -6%
CCOC(=O)c1nc(Nc2ccc(C(C)=O)cc2)c2ccccc2n1 | -11%
COc1cc(CNC2CCCCCCC2)ccc1OCC(O)CN1CCSCC1 (stereo not drawn) | 8.9µM*
CCCNC(=O)N1CCCOCCNC(=O)[C@@H]2CCC[C@@H]21 | 15%
Cc1noc(C)c1C(=O)N1CCN(C2CCNCC2)C(=O)C1 | 28%
O=C(NC1CC(c2nnc(CO)n2C2CC2)C1)c1n[nH]c2c1COCC2 (stereo not drawn) | -14%
Cc1ccc2nc(C3CCN(Cc4ccccc4)CC3)[nH]c(=O)c2c1 | -5%
CN1CC(=O)N(C2CCCC2)Cc2c1ncnc2N1CCN(Cc2ccccc2)CC1 | -29%
O=C(Cn1cccc1-c1nc(-c2ccc(F)cc2)no1)NC1CCCCC1 | i
CCCCn1cc(S(=O)(=O)c2cc(C)ccc2C)c(=O)c2cc(F)c(F)cc21 | -11%
CC(C)CC(=O)N[C@H](C)c1onc(-c2ccc(Cl)cc2)c1C(=O)O | -2%[44.1 µM]
Cc1ccccc1NC(=O)N1CCC(CCNC(=O)Cc2ccsc2)CC1 | -6%
Cc1noc(C)c1C(=O)N1Cc2ccccc2OC2(CCN([S+](C)(=O)[O-])CC2)C1 | 9%
CCCCCn1c(=O)[nH]c2cc(C(=O)N3CCN(c4ccccc4F)CC3)ccc2c1=O | -13%
Cc1ccc(NC(=O)Cn2c(=O)c(-c3noc(C)n3)c3n(c2=O)CCCCC3)c(Cl)c1 | -5%
CC(C)CC(=O)N1[C@@H]2CC[C@H]1CC(NC(=O)c1ccc(F)cc1)C2 (stereo partly drawn) | -18%
O=C(NC1C[C@H]2CC[C@@H](C1)N2C(=O)Cc1ccccc1Cl)c1ccncc1 (stereo partly drawn) | i
Cn1c(=O)c2c(-c3ccccc3)n(CCCO)cc2n(C)c1=O | 3%
COc1cc(-c2nc(-c3c(C)noc3C)cc3[nH]c(C)cc23)ccn1 | i
COc1cc2c(cc1OC)CN(C1CCCN(Cc3c(O)cccc3OC)C1)CC2 (stereo not drawn) | 10µM*
O=C(Nc1ccccc1Br)c1cc(S(=O)(=O)NC2CCCCC2)ccc1F | i
COc1ccc(CCN2C(=O)c3[nH]nc(-c4ccccc4O)c3C2c2ccc(OC)cc2)cc1 (stereo not drawn) | 10µM*
SMILES | Pf Dd2 growth
CCCNC(=O)C1C(c2ccc(NC(=O)c3ccco3)cc2)OC(=O)N1Cc1ccccc1 (stereo not drawn) | i
CCOc1ccc(CN2CCC(CO)(Cc3ccccc3Cl)CC2)cc1 | -20%
O=C(c1ccoc1)N1CCC2(CC1)CC(Cc1ccccc1)CCO2 (stereo not drawn) | -23%
CCN(CC)c1cc(C)c2cc(NC(=O)c3ccc(OC)c(OC)c3)ccc2n1 | -2%
Cc1ccc(-c2nnc(Nc3ccc(C(=O)N(C)C)cc3)c3ccccc23)cc1S(=O)(=O)N(C)C | 11µM*
COc1cccc(CN2CCc3nc(Nc4ccc5c(c4)OCCO5)ncc3C2)c1 | -20%
O=C(NCCCN1CCc2ccccc2C1)C1Cn2cccc2C(=O)N1Cc1ccccc1 (stereo not drawn) | 0.89µM*
Cc1nn(C)c2nc(-c3ccccn3)nc(NCc3ccc4c(c3)OCO4)c12 | 8.9µM*
C=CCOC(=O)C1=C(C)N=C2SC=C(CC(=O)NCC3CC3)N2C1c1ccc(OC)c(OC)c1 (stereo not drawn) | 0%
O=C(NCCN1CCN(c2ccccc2F)CC1)C1COc2ccccc2C1 (stereo not drawn) | 3%
Cc1cnc(-c2cccnc2)n1C1CCCN(C(=O)c2cccn2C)C1 (stereo not drawn) | -7%
CN1CCC(N2CCN(C(=O)CCC3CCCCC3)CC2)C1=O (stereo not drawn) | 2%
Cc1ocnc1C(=O)N1CCC2(CCC(=O)N(CC(C)O)C2)CC1 (stereo not drawn) | -4%
Cc1nc(C(=O)N2CCCC(CCc3cccc(C(F)(F)F)c3)C2)c(C)o1 (stereo not drawn) | i
COc1ccc(C(=O)N2CCCC3(COc4ccccc4C(=O)N3)C2)cc1 (stereo not drawn) | -11%
O=C(Nc1cccc(C(F)(F)F)c1)Nc1ccc2snnc2c1 | 1.1µM*
Cn1cc(C(=O)NCCc2ccccc2)c(=O)c2cc(S(=O)(=O)N3CCCCCC3)ccc21 | 13µM*
CCOc1ccc(CCNC(=O)c2cc3c(=O)n(C)c4ccccc4c3s2)cc1OCC | i
CCC(C)NC(=O)C(NC(=O)c1ccc(C)cc1)C1CCN(C(=O)c2cccc(F)c2)CC1 (stereo not drawn) | 10µM*
